Pf growth 48h – inhibits P. falciparum growth in the first generation, 48 h; P. falciparum luciferase growth in erythrocytes, 48 h; Potency, µM (top dose mostly 28.7 µM), for the others: at the top dose activity change, negative = inhibition, actives largely listed as inhibitors; 5.9% of 310,000 active; AID 504832; note: % is set by controls: 0 for no effect and ±100 for the full control effect
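Read-out is firefly luciferase luminescence from an integrated reporter in P. falciparum, so falling signal marks reduced parasite growth. Infected erythrocytes were at 2% hematocrit and 0.1% parasitemia (final) in Albumax-supplemented RPMI 1640.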
Vaccinia mCherry – inhibitors of vaccinia virus infection (mCherry reporter signal). Vaccinia virus mCherry reporter infection, fluorescence. Potency, µM (doses to about 36.5 µM), for inactives: top-dose activity change, negative = inhibition, hits mostly inhibitors. 0.63% of 310,000 active. AID 720579; calls by dose curve; tested in A549 cells; note: % is set by controls: 0 for no effect and ±100 for the full control effect; nearly all actives have a fitted effect of over 35% in size
HCV inhibitor – HCV inhibition; Huh7.5.1 HCVcc-Cre infection, luciferase reporter, 44 h; Potency, µM (highest dose often 41.8 µM), without a hit: at the top dose activity change, negative = inhibition, most hits filed as inhibitors; 3.4% of 340,000 active; note: % is set by controls: 0 for no effect and ±100 for the full control effect
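Infectious HCV cell culture screen: compound-treated cells (1,000/well, pre-plated 4 h) are infected with HCVcc-Cre at roughly 0.5 moi and grown 44 h. Infection is quantified by luciferase signal after 15 min substrate incubation at room temperature.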
Vaccinia Venus – vaccinia inhibition (Venus reporter) | AID 720580 | Vaccinia virus Venus reporter expression, fluorescence | Potency, µM (doses to about 36.5 µM), inactives show at the top dose activity change, negative = inhibition, most hits filed as inhibitors | 0.46% of 330,000 active; calls by dose curve; tested in A549 cells; note: % is set by controls: 0 for no effect and ±100 for the full control effect; nearly all actives have a fitted effect of over 30% in size
Pf growth 96h – P. falciparum growth inhibition at 96 hours; Potency, µM (titrated, usually from 28.7 µM), for the others: at the highest dose activity change, negative = inhibition, actives largely listed as inhibitors; P. falciparum luciferase reporter growth, 96 h; 6.9% of 320,000 active; note: % is set by controls: 0 for no effect and ±100 for the full control effect
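Compounds incubated with erythrocytes infected by luciferase-expressing P. falciparum (2% hematocrit, 0.05% parasitemia final) for 96 hours, 37 C in 5% CO2. Growth inhibition scored as decreased luciferase luminescence.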
NS1 inh – blocks influenza NS1 protein function | Potency, µM (series often up to 46.1 µM), without a hit: at the top dose activity, positive = more growth | AID 2326 | 0.4% of 270,000 active; calls by dose curve; note: actives are rising curves; nearly all actives have a fitted effect of over 50% in size
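Read-out: OD600 growth recovery of NS1-expressing budding yeast. Cells grown overnight at 30C in -URA glucose medium, washed, resuspended and diluted 1:100 in 2% galactose assay medium, pH 6.0. Same strain lacking NS1 served as positive control.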
Active calls of the source: *; i = inactive; ? = inconclusive; . = no result shown; [ ] = remark or other dose. Rows were chosen to be rich in hits. Some 11% of all compounds tested hit in one or more screens of this group. Unless noted, calls come from the whole dose curve; as a rule, active = well fitted inhibition curve with a large enough effect; inconclusive = small, poorly fitted or top-dose-only effect, or another doubt; inactive = no such curve, though single readings can be large or run the other way. Potency is the fitted concentration of half-maximal effect.

SMILES	Pf growth 48h	Vaccinia mCherry	HCV inhibitor	Vaccinia Venus	Pf growth 96h	NS1 inh
COc1cc(-c2cc(N)n(S(=O)(=O)c3ccc(F)cc3)n2)cc(OC)c1OC	.	-29%	?	?	22%	6%
COc1ccccc1-n1c(SCC(=O)NC(C)(C)C)nnc1-c1ccco1	-15%	.	24%	.	.	-1%
COCCCN(C(=S)NC(=O)C12CC3CC(CC(C3)C1)C2)c1c(N)n(Cc2ccccc2)c(=O)[nH]c1=O	?	i	2%	-7%	?	-19%
COc1cccc(NC(=O)C(=O)N/N=C/c2ccc3c(c2)OCO3)c1	0%	-3%	7%	-6%	10µM*	14%
COc1ccc(O)c(/C=N/NS(=O)(=O)c2ccc(C)cc2)c1	-1%	-28%	14%	-12%	?	-2%
CCc1ccc(NC(=O)C2CCN(S(=O)(=O)c3cnc[nH]3)CC2)cc1	?	.	3%	.	13µM*	-8%
CCOc1ccccc1N(CC(=O)Nc1ccc2c(c1)OCO2)S(C)(=O)=O	4%	-13%	-14%	-14%	-3%	3%
CCN(CC(O)COCc1ccc(Cl)cc1)C1CCCCC1 (configuration not stated)	10µM*	-4%	?	-9%	?	-2%
CCCCC(=O)NC(c1ccccc1)c1ccc2cccnc2c1O (configuration not stated)	?	1.6µM*	2.8µM*	?	?	2%
COc1ccc(-n2nc(C(=O)NCC(=O)NCc3ccc(F)cc3)c3ccccc3c2=O)c(OC)c1	8%	i	17%	-9%	10µM*	3%
Cc1cccc2cc(C(c3nnnn3Cc3ccc4c(c3)OCO4)N3CCCC3)c(=O)[nH]c12 (configuration not stated)	7.4µM*	.	-15%	0%	?	?
CCN1CCN(c2cc(C)c3cc(NC(=O)c4ccncc4)ccc3n2)CC1	.	-25%	-11%	-24%	-4%	-18%
CN(Cc1ccc2c(c1)CCCN2C)C(=O)[C@H]1O[C@@H](n2ccc(=O)[nH]c2=O)[C@H](O)[C@@H]1O	.	13%	.	10%	.	.
Cc1ccccc1NC(=O)c1ccc(F)c(S(=O)(=O)N2CCN(c3ccccn3)CC2)c1	13µM*	.	?	.	.	-5%
COc1ccc(S(=O)(=O)N2CCCCCC2)cc1NC(=O)CCc1cc(OC)c(OC)c(OC)c1	.	.	-14%	.	.	.
Cc1cc(OCC(=O)NCC2CCC(C(=O)O)CC2)c2c(C)c(Cc3ccccc3)c(=O)oc2c1 (configuration not stated)	12µM*	-4%	-14%	4%	3.3µM*	4%
Cc1ccc(S(=O)(=O)NCCCNS(C)(=O)=O)cc1	2%	.	-10%	.	22%	4%
Cc1ccc(N(CC(=O)N2CCN(c3ccccc3F)CC2)S(=O)(=O)c2c(C)noc2C)cc1	?	i	7%	-20%	9.3µM*	6%
COc1ccc(CCN(C(=O)c2ccco2)C(C(=O)NC2CCCC2)c2ccncc2)cc1OC (configuration not stated)	-25%	i	17%	-17%	27%	0%
COc1ccc(C(CNC(=O)c2ccc(Cl)s2)N2CCOCC2)cc1 (configuration not stated)	-9%	i	-15%	-4%	2%	.
Cc1n(CC(O)COC2CCCCC2)c2ccccc2[n+]1C (configuration not stated)	6.6µM*	i	19%	-10%	27%	2%
COc1ccc(-c2cc(C(F)F)nc(-n3nc(C)cc3C)n2)cc1	8.3µM*	i	?	-13%	?	-50%
Cc1ccc(N=Nc2c(O)c(S(=O)(=O)O)cc3cc(S(=O)(=O)O)ccc23)c(C)c1	.	.	.	.	.	-3%
CCOC(=O)C1(CCOc2ccccc2)CCN(Cc2cnc(C)s2)CC1	?	i	?	-10%	?	5%
CCOC(=O)COc1ccc2c(C#N)c3ccccn3c2c1	-10%	.	-18%	.	15%	-1%
SMILES	Pf growth 48h	Vaccinia mCherry	HCV inhibitor	Vaccinia Venus	Pf growth 96h	NS1 inh
COc1ccc(OC)c(C(=O)Cn2c3[n+](c4ccc(C(F)(F)F)cc42)CCCCC3)c1	?	4%	20%	1%	0.52µM*	-2%
Cc1ccc(CNC(=S)NC2CCC(C(C)(C)C)CC2)cc1 (configuration not stated)	9.3µM*	.	?	.	12µM*	?
COc1ccccc1NS(=O)(=O)c1ccc(C)c(C(=O)NC2CCN(Cc3ccccc3)CC2)c1	10µM*	-25%	2.2µM*	-19%	?	.
N#Cc1c2c(c(Nc3ccc(O)cc3)n3c1nc1ccccc13)CCC2	?	?	?	-28%	26%	27%
CN(C)c1ccc(C=NNC(=O)c2cccnc2)cc1	.	-26%	22%	-14%	.	.
O=C(NCCc1ccc(F)cc1)C(=O)Nc1cc2c3c(c1)CC(=O)N3CCC2	?	-18%	?	-11%	?	.
O=C(Nc1cccc(F)c1)NC1CC2CCCC(C1)N2C1CC1 (configuration not stated)	-12%	.	12%	.	-14%	3%
CCOC(=O)C1C(C(=O)OC)=C(c2ccc(OC)cc2)c2ccccc2N1S(=O)(=O)C(F)(F)F (configuration not stated)	.	i	11µM*	-17%	.	.
CCOC(=O)c1ccc(S(=O)(=O)n2c(CN3CCCCC3)nc3ccccc32)cc1	?	.	-22%	.	3%[5.75 µM]	-31%
C=CC[C@@H](CC(=O)N(CCO)Cc1ccccc1)C(=O)N[C@H](COC(=O)[C@@H](CC=C)CC(=O)OC(C)(C)C)Cc1ccccc1	.	i	?	-13%	.	.
CC(NC(=O)c1cccs1)c1ccc(Cl)cc1 (configuration not stated)	.	20%	12%	14%	.	.
CN1CN(c2ccccc2)C2(CCN(CCCSc3ccccc3NC(=O)/C=C/c3ccccc3)CC2)C1=O	.	?	35µM*	33%	.	.
Cc1ccc(NS(=O)(=O)c2ccc3c(c2)CCC(=O)N3)cc1C	6%	-11%	?	-20%	-32%	.
Oc1c(CN2CCN(c3ccccc3)CC2)cc(Br)c2cccnc12	1.9µM*	.	?	.	?	-38%
Cc1ccc(C)c(NC(=S)NNC(=O)c2cc3c(s2)CCC(C)C3)c1 (configuration not stated)	19%	i	11%	-16%	-16%	8%
